HT1080-NT tox: kills 2HG-producing HT-1080-NT fibrosarcoma cells | HT-1080-NT fibrosarcoma viability, CellTiter-Glo ATP luminescence, 48 h | Potency, µM (highest dose often 46.1 µM), without a hit: top-dose activity, negative = less viability, hits mostly cytotoxic | 360,000 tested, 1.6% active | AID 686970;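 note: NT is the 2HG producing partner of a matched IDH1 knockdown line; 0% = DMSO-treated cells and -100% = media-only wells without cells; nearly all actives have a fitted effect of over 55% in size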
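Compounds were tested in concentration-response format on HT-1080-NT cells for 48 hours at 37 degrees C. Cell viability came from CellTiter-Glo luminescence; curves were classified by r2, response magnitude and activity.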
HT1080 IDH1KD tx: toxicity to HT-1080 IDH1 knockdown cells (counter line); 360,000 tested, 2% active; HT-1080 IDH1 knockdown viability, ATP luminescence, 48 h; AID 686971; Potency, µM (top dose mostly 46.1 µM), for inactives: at the top dose activity, negative = toxicity, most hits filed as cytotoxic;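 note: 0% = DMSO wells and -100% = cell-free medium wells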
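% activity derives from luminescence (CellTiter-Glo), normalised to DMSO and no-cell wells. HT-1080-IDH1KD cells, 750/well, had 48 h compound exposure at 37 °C.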
SW480 rereplic: DNA re-replication induction in SW480 cells; SW480 DNA re-replication, Hoechst DNA content imaging, 48 h; Potency, µM (highest dose often 46.1 µM), without a hit: top-dose re-replication activation, actives largely listed as activators; 340,000 tested, 1.8% active; note: % of control where 0% means no effect; nearly all actives have a fitted effect of over 55% in size
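250 cells/well; 23 nL cpd via pin tool; 48 hr, 37 C, 5% CO2; Hoechst 40 min; imager read of total nuclear intensity, ex 405/em 500-530 nm.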
MCF10A rerep: inducers of DNA re-replication in MCF 10A breast cells; MCF 10A DNA re-replication, Hoechst nuclear intensity, 48 h; Potency, µM (series often up to 46.1 µM), for inactives: top-dose activity, positive = re-replication, usual class: activators; 350,000 tested, 2.9% active; AID 624296; note: % of control where 0% means no effect; nearly all actives have a fitted effect of over 50% in size
KB-3-1 cytotox: kills parental KB-3-1 adenocarcinoma cells; 400,000 tested, 1.4% active; KB-3-1 viability, CellTiter-Glo ATP luminescence, 72 h; Potency, µM (highest dose often 46.1 µM), usual class: cytotoxic; note: % is set by controls: 0 for no effect and ±100 for the full control effect; nearly all actives have a fitted effect of over 60% in size
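Cytotoxicity measured as CellTiter-Glo luminescence after 72 h at 37 C. Compound titrations were pinned onto drug-naive KB-3-1 parental adenocarcinoma cells grown in DMEM with 10% FBS, and normalized data fitted to concentration-response curves.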
KB-V1 cytotox: kills drug-selected multidrug resistant KB-V1 cells; 400,000 tested, 3.4% active; AID 1347076; Potency, µM (top dose mostly 46.1 µM), hits mostly cytotoxic; KB-V1 MDR cells viability, CellTiter-Glo, 72 h; note: % is set by controls: 0 for no effect and ±100 for the full control effect; nearly all actives have a fitted effect of over 60% in size
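Potencies derive from concentration-effect curves fitted to normalized luminescence (CellTiter-Glo) of KB-V1 cells treated for 72 h at 37 degrees C in phenol-red-free DMEM containing 10% FBS.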
Numbers without * were called inactive; i = inactive; u = inconclusive; x = not tested or not shown; ! = not active in a repeat; [ ] = another dose, or the depositor's remark. The list is not random: actives were taken first. Their share in the collection is about 8%. Calls come from the whole dose curve; as a rule, active = well fitted curve in the direction sought with a large enough effect; inconclusive = small, poorly fitted or top-dose-only effect, or another doubt; inactive = no such curve, though single readings can be large; an effect the other way counts as inactive or inconclusive. Potency is the fitted concentration of half-maximal effect.

SMILES | HT1080-NT tox | HT1080 IDH1KD tx | SW480 rereplic | MCF10A rerep | KB-3-1 cytotox | KB-V1 cytotox
COc1ccc(Nc2cc(C)c3ccc(O)cc3n2)cc1 | 11% | -18% | u | u | i | u
CN1C2=CC=CC=CC2=[N+](C)C12C=CC(=[N+]([O-])[O-])C=C2[N+](=O)[O-] (centres undefined) | -7% | -5% | -5% | 2% | i | u
Oc1ccc2sc(-c3ccccc3O)c(-c3ccc(OCCN4CCCCC4)cc3)c2c1 | u | 16µM* | x | x | u | i
CCCCCCSc1cccc(-c2nc3ccccn3c2NCc2ccccc2)c1 | -2% | -16% | u | 21µM* | u | u
CC1(C)Cc2c(c(N3CCOCC3)nc3sc(-c4ccc(C(=O)O)o4)c(N)c23)CO1 | 5% | 10% | 19% | u | u | u
O=S1(=O)CCOC[C@H](CC2CCCCC2)N1Cc1cccc(C(F)(F)F)c1 | -16% | 0% | -8% | -5% | u | 13µM*!
COc1ccc(CCNC(=O)c2cc(C(=O)c3cc(C)ccc3O)cn(CCc3ccc(OC)cc3)c2=O)cc1 | 0% | 3% | 7% | u | i | u
Cc1ccc(OCC(=O)N2CCc3ccccc32)c([N+](=O)[O-])n1 | 18% | 18% | -7% | 3% | 23µM* | i
NC(=O)c1ccsc1NC(=O)COc1ccccc1 | -24% | u | -7% | 2% | i | 13µM*
CCOC(=O)c1[nH]c(C)c(C(=O)NCc2ccc(OC)cc2)c1C | 0% | -7% | 0% | 16% | i | i
COc1ccc(-c2sc3cc(OC)ccc3c2-c2ccc(OCCN3CCCCC3)cc2)cc1 | 21µM* | 16µM* | x | x | u | u
CCOC(=O)c1ccc(-n2c(O)c(/C=N/NC(=O)C3COc4ccccc4O3)c3ccccc3c2=O)cc1 (centres undefined) | -13% | -13% | u | 29% | i | 16µM*
CCc1nn2c(=O)cc(COC(=O)CNC(=O)c3ccccc3)nc2s1 | x | x | x | x | i | i
Cc1ccc(NC(=O)Cn2nnc(-c3ccccc3)n2)c(C)c1 | x | x | x | x | i | i
Cn1cc(/C=N/n2cnc3scc(-c4ccc(Cl)cc4)c3c2=O)c2ccccc21 | u | 0.46µM* | 0.58µM* | 0.33µM* | u | u
O=C(Nc1c(Cl)cc([N+](=O)[O-])cc1Cl)c1cc(Cl)cc(Cl)c1O | x | x | x | x | 18µM* | u
CC(C)(C)C1CCc2c(sc(NC(=O)c3noc4c3CCCC4)c2C#N)C1 (centres undefined) | x | x | x | x | i | u
COc1cc(OC)cc(C(=O)N2CCN(Cc3ccccc3C(F)(F)F)CC2)c1 | -8% | -29% | 7% | 15% | i | 15µM*
Cc1ccc(C)c(N(C(=O)Cn2nnc(-c3cccs3)n2)C(C(=O)NC2CCCC2)c2ccncc2)c1 (centres undefined) | 4% | 18% | -28% | -180%[0.0737 µM] | i | i
Cc1cc(CCCCCCCCc2cc(C)cc(=O)o2)oc(=O)c1 | 6% | -7% | -8% | 1% | i | 7.3µM*
COc1ccc(Nc2nc3ccccc3c(=O)s2)c(OC)c1 | -1% | 4% | -2% | -2% | i | i
Cc1cccc(Cn2ccc(NC(=O)c3ccc4c(c3)OCO4)n2)c1 | -4% | 1% | -2% | 8% | i | 18µM*
O=C(CCNS(=O)(=O)c1ccccc1F)N1CCN(S(=O)(=O)c2cccc(F)c2)CC1 | -2% | -7% | 1% | 5% | i | i
COc1ccc(OC)c(-c2cnc(OC(C)(C)C)nc2OC(C)(C)C)c1 | u | 13µM* | u | u | u | u
CCN(CC)C(=O)Cn1c(=O)n(Cc2ccc(C(=O)NCCc3ccc(OC)c(OC)c3)cc2)c(=O)c2ccccc21 | x | x | x | x | i | u
SMILES | HT1080-NT tox | HT1080 IDH1KD tx | SW480 rereplic | MCF10A rerep | KB-3-1 cytotox | KB-V1 cytotox
Fc1ccc(/C=N/NC2=Nc3cccc4cccc2c34)cc1 | -2% | 0% | 3% | 16µM* | i | u
O=C1C(c2ccc(C(F)(F)F)cc2)=C(Nc2ccc(Cl)cc2)c2ccccc21 | x | x | x | x | i | i
C=C1CCC(O)C/C1=C/C=C1\CCC[C@]2(C)[C@@H]([C@H](C)/C=C/[C@H](C)C(C)C)CC[C@@H]12 (some centres undefined) | x | x | 8% | u | x | x
COCCn1c(SCC(=O)N2CCc3ccccc3C2)nc2cc(Cl)ccc2c1=O | 10% | 25% | 1% | 12% | u | 1.8µM*
COc1cc2[nH]c3c(N4CCN(c5ccccn5)CC4)ncnc3c2cc1OC | 23µM* | u | -1% | u | i | u
CCOC(=O)C1CCC(CN(Cc2cccc(Br)c2)S(=O)(=O)c2ccc(Cl)cc2)CC1 (centres undefined) | x | x | x | x | i | i
C/C(Cl)=C\Cn1c(O)c(N=NC(N)=S)c2ccccc21 | -30% | -24% | u | 15% | u | 9.2µM*
COc1ccc(-c2ccc3c(c2)c(-c2cccs2)c(-c2cc(OC)cc(OC)c2)n3C)cc1 | -1% | -1% | -10% | 2% | i | i
Clc1cccc(N2CCN(c3ncnc4c3nc3n4CCCCC3)CC2)c1 | x | x | x | x | 13µM* | 15µM*
CCOC(=O)C1CCN(C(c2ccccc2OC)c2c(O)cc(C)n(CCOC)c2=O)CC1 (centres undefined) | x | x | x | x | i | i
Cc1c(C(=O)NCc2ccc3c(c2)OCCO3)sc(=O)n1Cc1cccc(C(F)(F)F)c1 | -26% | u | x | x | u | 7.3µM*
O=C(NC(=S)Nc1ccc(Cc2ccncc2)cc1)c1ccccc1 | -14% | -28% | -4% | u | u | 18µM*
Cc1c(NC(=O)C(C)OC(=O)c2cc(-c3cccc4ccccc34)nc3ccccc23)c(=O)n(-c2ccccc2)n1C (centres undefined) | -7% | -2% | -53% | u | i | 9.2µM*
CCOc1ccccc1NC(=O)CSc1ccc2nnc(CCNS(=O)(=O)c3ccccc3)n2n1 | x | x | x | x | i | i
CC(C)C1N=C2c3ccccc3N=C(SCc3cc(=O)n4cc(Cl)ccc4n3)N2C1=O (centres undefined) | -6% | -8% | -1% | 13% | u | 23µM*
Cc1cccc(Nc2nc(-c3ccc4c(c3)OCCO4)cs2)c1 | -10% | -25% | 7.3µM* | 14µM* | u | i

Source: PubChem BioAssay (National Center for Advancing Translational Sciences (NCATS))
